From PubChem BioAssay come the findings set out here.

Active and inactive are the calls of the source.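 The calls were made as follows: active = inhibition at or above 50% relative to wild type and mutant plate controls; inactive = inhibition below 50%.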

A short description of the assay: inhibitors of Chlamydomonas gravitaxis, primary screen, whole organism, Chlamydomonas reinhardtii, WT vs cilia-less mutant, absorbance, 96-well (AID 463189).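 Also: 0% = wild type cc124 cells in DMSO and 100% = ciliumless bld1 mutant cells.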 The note with it: OD600 absorbance, 2 days, at 10 µM, stronger effect = higher value.
For orientation: inhibition means the relative decrease from the control value, in per cent. With `OCCN1CCN(CC/C=C2/c3ccccc3Sc3ccc(C(F)(F)F)cc32)CC1`, the inhibition was 15.6% (inactive).
The same measure for `CCCn1c(=O)c2[nH]c(-c3ccc(OCC(=O)NCCN)cc3)nc2n(CCC)c1=O`: 3.94% (inactive); for `O=c1cc(-c2ccc(O)cc2)oc2cc(O)cc(O)c12`: 14.8% (inactive); for `CN(C)c1cc2c(Nc3ccc4c(cnn4Cc4ccccc4)c3)ncnc2cn1`: 2.93% (inactive).
Turning to `CN(C)CC[C@@H](c1ccc(Br)cc1)c1ccccn1`, the inhibition was 15% (inactive).
The same measure for `O=C(Nc1cccc(C(=O)Nc2ccc(S(=O)(=O)O)c3cc(S(=O)(=O)O)cc(S(=O)(=O)O)c23)c1)Nc1cccc(C(=O)Nc2ccc(S(=O)(=O)O)c3cc(S(=O)(=O)O)cc(S(=O)(=O)O)c23)c1`: 1.9% (inactive).
The result for `NCC(O)(CS(=O)(=O)O)c1ccc(Cl)cc1` (stereo not given) reads 30.8% (inactive); that for `CCNC(=O)C1OC(n2cnc3c(NCc4ccccc4)ncnc32)C(O)C1O` (stereo not given), -0.03% (inactive).
The result for `O=c1onc2cnc3ccccc3n12` reads 3.46% (inactive); that for `NC(=NCCC[C@H](N)C(=O)O)NO`, -1.45% (inactive).
Turning to `COc1ccc(CCN(C)CCc2ccc(OC)c(OC)c2)cc1OC`, the inhibition was 11.9% (inactive).
The result for `CCCCCCCC/C=C\CCCCCCCC(=O)NCCc1ccc(O)c(O)c1` reads -1.34% (inactive); that for `O=S(=O)(NCCNC/C=C/c1ccc(Br)cc1)c1cccc2cnccc12`, 19.5% (inactive).
The result for `CN1CCc2ccccc2Cc2[nH]c3ccccc3c2CC1` reads 10.8% (inactive); that for `C1CCC(N=C(NC23CC4CC(CC(C4)C2)C3)N2CCOCC2)CC1`, 2.95% (inactive).
As for `CC(C)COCC(CN(Cc1ccccc1)c1ccccc1)N1CCCC1` (stereo not given), the inhibition was -3.6% (inactive).
The same measure for `C=C1C(=O)O[C@@H]2[C@H]3O[C@]3(C)CCC=C(C)CC[C@@H]12`: 4.91% (inactive).
In the case of `O=c1[nH]c2cc(C(F)(F)F)ccc2n1-c1cc(C(F)(F)F)ccc1O`, the inhibition is -0.852% (inactive).
The same measure for `CCN1CCC[C@H]1CNC(=O)c1c(OC)ccc(I)c1O`: 9.9% (inactive); for `O=C(O)[C@@H]1C[C@H](C(=O)O)N1`: 1.3% (inactive); for `NCCS`: 8.28% (inactive).
The result for `NNc1nncc2ccccc12` reads -2.73% (inactive); that for `C#CCN1C(C)=C(C(=O)OC)C(c2cccc([N+](=O)[O-])c2)C(C(=O)OCC)=C1C` (stereo not given), 4.14% (inactive).
For `c1ccc(C2CN3CCSC3=N2)cc1` (stereo not given), the inhibition was 45.3% (inactive).
The same measure for `CC(C)(C=O)Cc1cc(C(C)(C)C)c(O)c(C(C)(C)C)c1`: -3.35% (inactive); for `CN1C2CCC1CC(NC(=O)c1nn(C)c3ccccc13)C2` (stereo not given): 10.7% (inactive); for `O=c1c2ccccc2nc2n1CCc1c-2[nH]c2ccccc12`: 2.73% (inactive).
Consider `c1ccc(-c2ccccn2)nc1`, for which the inhibition is 1.35% (inactive).
The result for `COc1ccccc1NC(=O)Nc1nc(-c2cccnc2)nc2ccccc12` reads -0.831% (inactive); that for `COc1cc(Cc2cnc(N)nc2N)cc(OC)c1OC`, 0.332% (inactive).
The same measure for `Nc1ncnc2c1ncn2C1CCCC1`: -2.12% (inactive); for `O=C(Nc1ccc([N+](=O)[O-])cc1Cl)c1cc(Cl)ccc1O`: 43.4% (inactive).
The result for `CSc1ccc(C(=O)c2[nH]c(=O)[nH]c2C)cc1` reads -1.05% (inactive); that for `CCCCS(=N)(=O)CC[C@H](N)C(=O)O` (stereo not given in full), -0.592% (inactive); that for `CC(C)C(=O)c1c(C(C)C)nn2ccccc12`, 52.8% (active).
Take `CC(C)C(=O)Nc1ccc([N+](=O)[O-])c(C(F)(F)F)c1`: the inhibition is -17.5% (inactive).
The same measure for `CCCCCCCCCCCCCCCCCC(=O)NCC(COP(=O)([O-])OCC[N+](C)(C)C)OCC` (stereo not given): 9.71% (inactive); for `COc1cc2ncnc(Nc3cccc(Cl)c3)c2cc1OC`: -7.15% (inactive); for `CCCn1c(=O)c2[nH]c(-c3ccc(OCC(=O)Nc4ccc(C#N)cc4)cc3)nc2n(CCC)c1=O`: 4.77% (inactive).
Regarding `NCCC(=O)NCCc1cnc[nH]1`, the inhibition is 3.88% (inactive).
